Laboratory results from PubChem BioAssay (NCATS).
Records with an inconclusive call do not appear. Activity calls are given as the source filed them. Calls come from the whole dose curve; as a rule, active = well fitted cell-killing curve with a large enough effect; inconclusive = small, poorly fitted or top-dose-only effect, or effect the other way; inactive = flat fitted curve, though single readings scatter.

Experiments:
Assay in all cases: Primary qHTS to identify gynecologic anti-cancer compounds using libraries of approved drugs and bioactive compounds (AID 1345084); note: nearly all actives have a fitted effect of over 55% in size
[1] = test system: C33A; conditions: Gynecologic cancer cell panel viability, ATPlite luminescence, 48 h; series mostly up to 57.5 µM
In short: (§1)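 Five-concentration response, 48 h; readout is ATP-driven luciferase luminescence.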

[2] = test system: CAOV3; conditions: Gynecologic cancer cell panel viability, ATPlite luminescence, 48 h; series mostly up to 57.5 µM
In short: as §1

[3] = test system: CASKI; conditions: Gynecologic cancer cell panel viability, ATPlite luminescence, 48 h; series mostly up to 57.5 µM
In short: as §1

[4] = test system: Es-2; conditions: Gynecologic cancer cell panel viability, ATPlite luminescence, 48 h; series mostly up to 57.5 µM
In short: as §1

[5] = test system: HeLa; conditions: Gynecologic cancer cell panel viability, ATPlite luminescence, 48 h; series mostly up to 57.5 µM
In short: as §1

[6] = test system: Hek293T; conditions: Gynecologic cancer cell panel viability, ATPlite luminescence, 48 h, control line for the selectivity index; series mostly up to 57.5 µM
In short: as §1

[7] = test system: JEG-3; conditions: Gynecologic cancer cell panel viability, ATPlite luminescence, 48 h; series mostly up to 57.5 µM
In short: as §1

[8] = test system: OV90; conditions: Gynecologic cancer cell panel viability, ATPlite luminescence, 48 h; series mostly up to 57.5 µM
In short: as §1

[9] = test system: PA-1; conditions: Gynecologic cancer cell panel viability, ATPlite luminescence, 48 h; series mostly up to 57.5 µM
In short: as §1

[10] = test system: SKOV3; conditions: Gynecologic cancer cell panel viability, ATPlite luminescence, 48 h; series mostly up to 57.5 µM
In short: as §1

[11] = test system: Tov-21-G; conditions: Gynecologic cancer cell panel viability, ATPlite luminescence, 48 h; series mostly up to 57.5 µM
In short: as §1

[12] = test system: Tov112D; conditions: Gynecologic cancer cell panel viability, ATPlite luminescence, 48 h; series mostly up to 57.5 µM
In short: as §1
% is set by controls: 0 for no effect and ±100 for the full control effect.

COc1ccc(-c2ccc(-c3cn(C(=O)N4CCCCC4c4ccccc4)nn3)cc2)cc1 (configuration not stated)
inactive: Potency [1] | Potency [2] | Potency [3] | Potency [4] | Potency [5] | Potency [6] | Potency [7] | Potency [8] | Potency [9] | Potency [10] | Potency [11] | Potency [12]

CCOCc1nc2c(N)nc3ccccc3c2n1CC(C)(C)O
inactive: Potency [1] | Potency [2] | Potency [3] | Potency [4] | Potency [5] | Potency [6] | Potency [7] | Potency [8] | Potency [9] | Potency [10] | Potency [11] | Potency [12]

O=C1NC(Cc2ccccc2)C(=O)N2CCCC12 (configuration not stated)
inactive: Potency [1] | Potency [2] | Potency [3] | Potency [4] | Potency [5] | Potency [6] | Potency [7] | Potency [8] | Potency [9] | Potency [10] | Potency [11] | Potency [12]

C[C@@H]1O[C@@H](O[C@H]2[C@H](O[C@H]3[C@H](O[C@H]4CC[C@@]5(C)C(CC[C@]6(C)C5CC=C5[C@@H]7CC(C)(C)C[C@@H](O)[C@]7(C)CC[C@]56C)[C@@]4(C)CO)O[C@H](C(=O)O)[C@@H](O)[C@@H]3O)OC[C@H](O)[C@@H]2O)[C@H](O)[C@H](O)[C@H]1O (some centres not stated)
inactive: activity change, negative = cytotoxicity [1] -0.169% [at 11.6 µM] | activity change, negative = cytotoxicity [2] 0% [at 11.6 µM] | activity change, negative = cytotoxicity [3] -2.47% [at 11.6 µM] | activity change, negative = cytotoxicity [4] 1.77% [at 11.6 µM] | activity change, negative = cytotoxicity [5] 0% [at 11.6 µM] | activity change, negative = cytotoxicity [6] -7.13% [at 11.6 µM] | activity change, negative = cytotoxicity [7] -0.873% [at 11.6 µM] | activity change, negative = cytotoxicity [8] -3.06% [at 11.6 µM] | activity change, negative = cytotoxicity [9] -1.53% [at 11.6 µM] | activity change, negative = cytotoxicity [10] -7.2% [at 11.6 µM] | activity change, negative = cytotoxicity [11] -1.97% [at 11.6 µM] | activity change, negative = cytotoxicity [12] -12.3% [at 11.6 µM]

CC1CCCCN1S(=O)(=O)c1ccc(N2CCCC2=O)cc1 (configuration not stated)
inactive: Potency [1] | Potency [2] | Potency [3] | Potency [4] | Potency [5] | Potency [6] | Potency [7] | Potency [8] | Potency [9] | Potency [10] | Potency [11] | Potency [12]

CC(C)C(CO)Nc1nc(Nc2ccc(C(=O)O)c(Cl)c2)c2ncn(C(C)C)c2n1 (configuration not stated)
inactive: Potency [1] | Potency [2] | Potency [3] | Potency [4] | Potency [5] | Potency [6] | Potency [7] | Potency [8] | Potency [9] | Potency [10] | Potency [11] | Potency [12]

O=C(Nc1ccn[nH]1)c1c(F)cccc1F
inactive: Potency [1] | Potency [2] | Potency [3] | Potency [4] | Potency [5] | Potency [6] | Potency [7] | Potency [8] | Potency [9] | Potency [10] | Potency [11] | Potency [12]

CC1CC[C@]2(C(=O)O)CC[C@]3(C(=O)O)C(=CCC4[C@@]5(C)CC[C@H](OC6OC(C)C(O)C(OC7OC(CO)C(O)C(O)C7O)C6O)C(C)(C)C5CC[C@]43C)C2C1C (some centres not stated)
inactive: Potency [1] | Potency [2] | Potency [3] | Potency [4] | Potency [5] | Potency [6] | Potency [7] | Potency [8] | Potency [9] | Potency [10] | Potency [11] | Potency [12]

C=C[C@H]1C(O[C@@H]2O[C@H](CO)[C@@H](O)[C@H](O)[C@H]2O)OC=C2C(=O)N3CCc4c([nH]c5ccccc45)[C@H]3C[C@H]21 (some centres not stated)
inactive: Potency [1] | Potency [2] | Potency [3] | Potency [4] | Potency [5] | Potency [6] | Potency [7] | Potency [8] | Potency [9] | Potency [10] | Potency [11] | Potency [12]

O=C(O)c1cc(-c2c(-c3ccccc3)nn3ccccc23)n[nH]c1=O
inactive: Potency [1] | Potency [2] | Potency [3] | Potency [4] | Potency [5] | Potency [6] | Potency [7] | Potency [8] | Potency [9] | Potency [10] | Potency [11] | Potency [12]

CC(C)(C)NC(=O)[C@@H](c1cccnc1)N(C(=O)c1ccco1)c1ccc(C(C)(C)C)cc1
inactive: Potency [1] | Potency [2] | Potency [3] | Potency [4] | Potency [5] | Potency [6] | Potency [7] | Potency [8] | Potency [9] | Potency [10] | Potency [11] | Potency [12]

COc1ccc2nc(S(=O)(=O)Cc3ncc(C)c(OC)c3C)[nH]c2c1
inactive: Potency [1] | Potency [2] | Potency [3] | Potency [4] | Potency [5] | Potency [6] | Potency [7] | Potency [8] | Potency [9] | Potency [10] | Potency [11] | Potency [12]

Cc1[nH]c2ccccc2c1CCNC(=O)c1ccccc1F
inactive: Potency [1] | Potency [2] | Potency [3] | Potency [4] | Potency [5] | Potency [6] | Potency [7] | Potency [8] | Potency [9] | Potency [10] | Potency [11] | Potency [12]

CC(C)=CCC[C@](C)(O)[C@H]1CC[C@]2(C)[C@@H]1[C@H](O)CC1[C@@]3(C)CC[C@H](O)C(C)(C)C3[C@@H](O[C@@H]3O[C@H](CO)[C@@H](O)[C@H](O)[C@H]3O[C@@H]3OC[C@@H](O)[C@H](O)[C@H]3O)C[C@]12C (some centres not stated)
inactive: Potency [1] | Potency [2] | Potency [3] | Potency [4] | Potency [5] | Potency [6] | Potency [7] | Potency [8] | Potency [9] | Potency [10] | Potency [11] | Potency [12]

COc1ccc2cc(C(C)C(=O)Oc3ccc(C(N)=S)cc3)ccc2c1 (configuration not stated)
inactive: Potency [1] | Potency [2] | Potency [3] | Potency [4] | Potency [5] | Potency [6] | Potency [7] | Potency [8] | Potency [9] | Potency [10] | Potency [11] | Potency [12]

CC(C)CC1NC(=O)C2CC3(O)c4ccccc4NC3N2C1=O (configuration not stated)
inactive: Potency [1] | Potency [2] | Potency [3] | Potency [4] | Potency [5] | Potency [6] | Potency [7] | Potency [8] | Potency [9] | Potency [10] | Potency [11] | Potency [12]
